In PubChem BioAssay (NCATS):
Records with an inconclusive call do not appear. Activity calls are given as the source filed them. Calls follow the shape of the dose curve; as a rule, active = well fitted curve in the direction sought with a large enough effect; inconclusive = small, poorly fitted or top-dose-only effect, or another doubt; inactive = no such curve, though single readings can be large; an effect the other way counts as inactive or inconclusive.

How the values were obtained:
[1] = system: HEK293T; assay: qHTS assay to identify novel small-molecules to repurpose for Merkel cell carcinoma treatment (AID 1296009); conditions: MCC and control cell lines, CellTiter-Glo viability, 72 h; series mostly up to 44.8 µM; also: nearly all actives have a fitted effect of over 60% in size
Outline: (§1)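 Viability readout: ATP luminescence (CellTiter-Glo) after 72 hr drug exposure at 37 degree celsius. Dose-response format was 8 points for NPC and 11 points for MIPE; data normalized to in-plate controls.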

[2] = system: NIH3T3; assay: as above; conditions: MCC and control cell lines, CellTiter-Glo viability, 72 h; at 44.8 µM (top of the series) unless noted
Outline: as §1

[3] = system: C33A; assay: Primary qHTS to identify gynecologic anti-cancer compounds using libraries of approved drugs and bioactive compounds (AID 1345084); conditions: Gynecologic cancer cell panel viability, ATPlite luminescence, 48 h; series mostly up to 57.5 µM; also: % is scaled to controls: 0 for no effect and ±100 for the full control effect; nearly all actives have a fitted effect of over 55% in size
Outline: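 Cell viability after 48 h drug treatment, ATPlite luminescence readout; five doses.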

CC1CCCC2OC2C(=O)c2c(O)cc(O)cc2CC(=O)O1 (configuration not stated)
inactive: Potency [1] | outcome [2] | Potency [3]

CC(C)(OC1OC(CO)C(O)C(O)C1O)C1CCC(O)(CO)C2CC(O)C(C)(O)C2C1 (configuration not stated)
inactive: Potency [1] | outcome [2] inactive [at 17.4 µM] | Potency [3]

COc1cc([C@@H]2Oc3c(OC)cc(CCCO)cc3[C@@H]2CO[C@@H]2O[C@H](CO)[C@@H](O)[C@H](O)[C@H]2O)ccc1O
inactive: Potency [1] | outcome [2] inactive [at 17.4 µM] | Potency [3]

CC(=O)O[C@H]1CC[C@@]2(CI)C(=CC[C@@H]3[C@@H]2CC[C@]2(C)[C@@H]([C@H](C)CCCC(C)C)CC[C@@H]32)C1
inactive: outcome [1] inactive [at 9.27 µM] | outcome [2] inactive [at 9.27 µM] | activity change, negative = cytotoxicity [3] 15% [at 11.6 µM]

CNC(=O)c1ccc2cc([C@@]3(O)CCn4cncc43)ccc2c1
inactive: Potency [1] | outcome [2] | Potency [3]

N#CC1C(=O)Nc2scc(-c3ccc(-c4ccccc4O)cc3)c2C1=O (configuration not stated)
inactive: Potency [1] | outcome [2] | Potency [3]

NC(=O)c1ccc(OCC2NC(=O)C3CCCN3C2=O)cc1 (configuration not stated)
inactive: Potency [1] | outcome [2] | Potency [3]

CC(/C=C/C1(O)C(C)CC(O)CC1(C)C)OC1OC(CO)C(O)C(O)C1O (configuration not stated)
inactive: Potency [1] | outcome [2] | Potency [3]

CCOC(=O)N1CCC(NCCNC(=O)c2ccccc2C)CC1
inactive: Potency [1] | outcome [2] | Potency [3]

C[C@@H](Nc1cc(NS(=O)(=O)N2CCC2)nc(SCc2cccc(F)c2F)n1)[C@@H](O)CO
inactive: Potency [1] | outcome [2] | Potency [3]

C=C(C)C1CC2(CO)C(=CC1=O)CCC(O)C2C (configuration not stated)
inactive: Potency [1] | outcome [2] | Potency [3]

C=CC1C(O[C@@H]2O[C@H](CO)[C@@H](O)[C@H](O)[C@H]2O)OC=C(C(=O)OC)C1Cc1nccc2c1[nH]c1ccccc12 (some centres not stated)
inactive: Potency [1] | outcome [2] inactive [at 17.4 µM] | Potency [3]

C=C(C)[C@@H]1CC[C@](C)(O)[C@@H](OC(=O)c2ccccc2)C1
inactive: Potency [1] | outcome [2] | Potency [3]

C[C@]12CCC(=O)C=C1[C@@H](O)C[C@@H]1[C@@H]2[C@@H](O)C[C@@]2(C)[C@H]1CC[C@]2(O)C(=O)CO
inactive: Potency [1] | outcome [2] | Potency [3]

COC(=O)[C@@H]1C2CC3c4[nH]c5ccccc5c4CCN3CC2CC[C@@H]1O (some centres not stated)
inactive: Potency [1] | outcome [2] | Potency [3]

C=Cc1cc(O)cc2nc(-c3ccc(O)c(F)c3)oc12
inactive: Potency [1] | outcome [2] | Potency [3]

CC(C)C1=CC2=CCC3[C@](C)(CCC[C@@]3(C)C(=O)O)C2CC1=O (some centres not stated)
inactive: Potency [1] | outcome [2] | Potency [3]

COC(=O)c1cc(CN2CCN(C(=N)N)CC2)cc(C(=O)N2CCN(C(=O)c3ccc(C(=N)N)cc3)CC2)c1
inactive: Potency [1] | outcome [2] | Potency [3]

CC1=CCC2C(C)(CO)CCCC2(CO)C1CO (configuration not stated)
inactive: Potency [1] | outcome [2] | Potency [3]
